Assay outcomes as filed in PubChem BioAssay.
Only some compounds are listed: those with a hit (about 1.9% of all), similar ones and a draw of the others.
LDHA inh: LDHA (human) enzyme inhibition; hit rate 0.15% among 480,000; activity change, % (values are at about 110 or 230 µM); purified LDHA, NADH/diaphorase-resazurin fluorescence; hits give low values; P00338; in the data active means activity change below about -30%; inconclusive means mostly about -25% to -30%;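 further: plate controls were DMSO wells for no effect and wells without enzyme for full effect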
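LDH5 2 nM; NADH 0.06 mM, pyruvate 0.2 mM; 200 mM Tris pH 7.4, EDTA, Tween-20; 5 min RT. Detection: diaphorase 0.133 mg/mL + resazurin 37 µM, fluorescence ex540/em590 at 0 and 20 min; normalized to enzyme-free and DMSO wells.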
FUS yeast rescue: suppressors of FUS proteinopathy in yeast | S. cerevisiae FUS-expressing, growth rescue, OD600, 24 h | Potency, µM (highest dose often 76.6 µM), usual class: activators | hit rate 0.24% among 390,000 | AID 1347120;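 further: potency means the concentration at half of the fitted maximal effect; plate controls were DMSO vehicle for no effect and reference control for full effect; nearly all actives have a fitted effect of over 55% in size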
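Yeast expressing FUS under galactose induction, OD 0.005 in 2% galactose medium; compounds in a dilution series, 24 h at 30C. Growth rescue by absorbance at 600 nm; CP55940 positive control, DMSO negative.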
Abeta rescue: restores growth of yeast expressing A-beta42 peptide | hit rate 0.063% among 410,000 | yeast expressing A-beta42, growth rescue, OD600, 48 h; response scale: 0% DMSO, 100% iron-clioquinol control | Potency, µM (series often up to 46.1 µM), hits mostly activators; further: potency means the concentration at half of the fitted maximal effect; nearly all actives have a fitted effect of over 55% in size
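Growth rescue measured by 600 nm absorbance after 48 h yeast culture at 30 C with compound. Values normalized between DMSO and an equimolar ferric chloride plus clioquinol control.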
PTHR1 agonist: agonists of human PTHR1 parathyroid hormone receptor; Q03431; AID 743266; hit rate 0.075% among 410,000; HEK293 GP2 PTHR1 cells, GloSensor cAMP luminescence, 1 h; Potency, µM (highest dose often 115 µM), inactives show top-dose activation, usual class: activators; further: potency means the concentration at half of the fitted maximal effect; nearly all actives have a fitted effect of over 55% in size
Target sequence (Q03431 whole entry, looked up): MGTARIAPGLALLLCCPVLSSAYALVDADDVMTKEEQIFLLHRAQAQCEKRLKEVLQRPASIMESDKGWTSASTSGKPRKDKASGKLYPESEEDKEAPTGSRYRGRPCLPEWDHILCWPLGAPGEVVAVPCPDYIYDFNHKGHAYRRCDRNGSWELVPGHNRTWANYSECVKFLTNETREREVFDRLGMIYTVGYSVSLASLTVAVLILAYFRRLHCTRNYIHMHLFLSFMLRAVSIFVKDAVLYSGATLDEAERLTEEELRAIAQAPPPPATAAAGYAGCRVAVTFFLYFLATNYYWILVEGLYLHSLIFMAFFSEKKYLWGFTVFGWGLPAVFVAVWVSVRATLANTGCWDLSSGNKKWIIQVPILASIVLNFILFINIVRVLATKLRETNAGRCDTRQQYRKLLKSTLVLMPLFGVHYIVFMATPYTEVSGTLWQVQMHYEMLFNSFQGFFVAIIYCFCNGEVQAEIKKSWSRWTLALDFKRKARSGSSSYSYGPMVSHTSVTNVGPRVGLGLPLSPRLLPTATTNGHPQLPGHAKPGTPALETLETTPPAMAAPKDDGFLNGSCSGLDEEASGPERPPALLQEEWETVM
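HEK-293-derived GP2 cells expressing PTHR1 and a GloSensor cAMP reporter, 3,000/well, plated overnight, given luciferin plus IBMX (each 0.5 mM as added) for 1 h at 37 °C, then compound for 1 h at 37 °C. Luminescence was read after 15 min at room temperature.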
TDP43 rescue: rescues yeast growth from TDP-43 toxicity | TDP-43 expressing yeast growth rescue, BacTiter-Glo, 24 h | Potency, µM (titrated, usually from 46.1 µM), inactives show top-dose growth rescue (activation), hits mostly activators | hit rate 1.8% among 410,000 | AID 652104; further: potency means the concentration at half of the fitted maximal effect; % of control where 0% means no effect; nearly all actives have a fitted effect of over 50% in size
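Yeast cells expressing TDP-43 under galactose induction are exposed to compounds for 24 hr at 30 deg C. BacTiter-Glo luminescence measures growth, so protective compounds score as activators.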
aSyn rescue: rescues yeast growth from alpha-synuclein toxicity | Yeast expressing alpha-synuclein, growth rescue, BacTiter-Glo, 24 h | Potency, µM (titrated, usually from 46.1 µM), without a hit: top-dose growth rescue (activation), most hits filed as activators | hit rate 0.14% among 370,000; further: potency means the concentration at half of the fitted maximal effect; % of control where 0% means no effect; nearly all actives have a fitted effect of over 65% in size
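Readout is rescue of growth in alpha-synuclein-expressing yeast, so inhibitors of toxicity appear as activators. Growth after 24 hr at 30 deg C in galactose medium is quantified by luminescence.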
* hit, by the source's call; [ ] = dose if it differs, or a comment. Unless noted, the call rests on the fitted dose curve; in most records, active means well fitted curve in the direction sought with a large enough effect; inconclusive means small, poorly fitted or top-dose-only effect, or another doubt; inactive means no such curve, though single readings can be large; an effect the other way counts as inactive or inconclusive.

For CC(C)=CCC/C(C)=C/CNCC(=O)N1c2ccccc2[C@]2(c3ccccc3)C[C@@H]3C(=O)N(C/C=C(\C)CCC=C(C)C)CC(=O)N3[C@H]12 the results were FUS yeast rescue 13µM*.
Cc1ccc(NC(=S)Nc2cccc3ccccc23)cc1 was read as LDHA inh 4, FUS yeast rescue inactive, Abeta rescue inconclusive, PTHR1 agonist 0%, TDP43 rescue 6% and aSyn rescue 3%.
For O=C(CSc1nc2ccc(Nc3nc(N4CCCC4)nc(N4CCCC4)n3)cc2s1)NCc1ccco1 the results were LDHA inh -3, FUS yeast rescue inactive, Abeta rescue inactive, PTHR1 agonist -20%, TDP43 rescue 20µM* and aSyn rescue -1%.
Screening Cc1cc(C)n(-c2nc3ccccc3nc2N2CCN(S(=O)(=O)c3ccc(C)c(C)c3)CC2)n1 returned LDHA inh -30*.
`COc1ccc(NC(=O)c2csc3c2CCCC3)cc1` gave LDHA inh 1, FUS yeast rescue inactive, Abeta rescue inactive, PTHR1 agonist -36%, TDP43 rescue -8% and aSyn rescue 0%.
Screening COc1ccc(-c2csc(N3CCN(C(=O)c4ccco4)CC3)n2)cc1 returned LDHA inh 0, FUS yeast rescue inactive, Abeta rescue inactive, PTHR1 agonist -50%, TDP43 rescue 20µM* and aSyn rescue -15%.
For N#CC(C#N)=C1C(=O)N(CCN2CCCCC2)c2ccccc21 the results were LDHA inh 10, FUS yeast rescue 22µM*, Abeta rescue inactive, PTHR1 agonist 14%, TDP43 rescue -22% and aSyn rescue 13%.
For CCOc1cc(C(=O)Nc2cccc(Cl)c2N2CCOCC2)cc(OCC)c1OCC the results were LDHA inh 10.
For Fc1ccc(CSc2nnc(-c3ccncc3)o2)cc1 the results were LDHA inh -4, FUS yeast rescue inactive, Abeta rescue inactive, PTHR1 agonist -20%, TDP43 rescue 13µM* and aSyn rescue 0%.
CC1C(=O)N(Cc2cn(Cc3ccco3)nn2)CCS(=O)(=O)N1Cc1ccc(-c2ccccc2C(F)(F)F)cc1 (stereo not given) was read as LDHA inh -11, FUS yeast rescue inconclusive, Abeta rescue inactive, PTHR1 agonist inactive, TDP43 rescue inconclusive and aSyn rescue inconclusive.
Screening Cc1nc(Nc2ccccc2)sc1C(=O)Nc1ccccc1 returned LDHA inh 5, FUS yeast rescue inactive, Abeta rescue inactive, PTHR1 agonist -23%, TDP43 rescue 10µM* and aSyn rescue -1%.
For CC(=O)Nc1ccc(NC(=O)C2Cc3c(-c4ccc5c(c4)OCO5)ccnc3O2)cc1 (stereo not given) the results were LDHA inh -7, FUS yeast rescue inactive, Abeta rescue inactive, PTHR1 agonist inactive, TDP43 rescue 7% and aSyn rescue -6%.
`CC1CCN(C(c2ccc(N(C)C)cc2)c2nnnn2Cc2ccc(F)cc2)CC1` (stereo not given) gave LDHA inh 4, FUS yeast rescue inactive, Abeta rescue inactive, PTHR1 agonist -32%[57.5 µM], TDP43 rescue -1% and aSyn rescue 0%.
CCC(NC(=O)C1CCCO1)C12CC3CC(CC(C3)C1)C2 (stereo not given) was read as LDHA inh 1.
`CCOC(=O)/C(C)=C1\NC(C)(C)Cc2ccccc21` gave LDHA inh -105*, FUS yeast rescue inactive, Abeta rescue inactive, PTHR1 agonist -46%, TDP43 rescue 4% and aSyn rescue -4%.
Cc1ccc2nc(-c3ccccc3)cc(C(=O)N3CCN(CC(=O)N4CCOCC4)CC3)c2c1 was read as LDHA inh -1.
`Clc1cc(Sc2ccc(Br)cc2)nnc1-c1ccccc1` gave LDHA inh -7, FUS yeast rescue inactive, Abeta rescue inactive, PTHR1 agonist -16%, TDP43 rescue 5µM* and aSyn rescue -13%.
CCN(C(=O)c1ccc2c(c1)N(Cc1cccc(Cl)c1)C(=O)c1ccccc1S2=O)c1ccccc1 (stereo not given) was read as LDHA inh -1, FUS yeast rescue 32µM*, Abeta rescue inactive, PTHR1 agonist inactive and TDP43 rescue -19%.
Screening COCCn1c(=NC(=O)CSC(C)=O)sc2cc(OC)ccc21 returned LDHA inh -4, FUS yeast rescue inactive, Abeta rescue inconclusive, PTHR1 agonist inactive, TDP43 rescue inconclusive and aSyn rescue 5%.
`Cc1nc(Nc2ccc3c(c2)OCCO3)c2c(C)c(C)sc2n1` gave LDHA inh -13, FUS yeast rescue inconclusive, Abeta rescue inactive, PTHR1 agonist -39%, TDP43 rescue 11µM* and aSyn rescue 13%.
O=C1C(O)=C(c2ccccc2)C(c2ccccc2F)N1c1ccc(F)cc1 (stereo not given) was read as LDHA inh -41*.
`COc1ccc(CN2CCN(Cc3ccc4ccccc4c3)CC2)cc1OC` gave LDHA inh -34*, FUS yeast rescue inactive, Abeta rescue inactive, PTHR1 agonist -24%, TDP43 rescue -1% and aSyn rescue 2%.
For O=S(=O)(CCSc1nc2ccccc2o1)c1nc2ccccc2s1 the results were LDHA inh 1, FUS yeast rescue inactive, Abeta rescue inactive, PTHR1 agonist -16%[57.5 µM], TDP43 rescue 11µM* and aSyn rescue -18%.
`COc1ccc(N2CCN(C(=O)c3cc(-c4ccc(F)cc4)[nH]c3C)CC2)cc1` gave LDHA inh -5, FUS yeast rescue inconclusive, Abeta rescue inactive, PTHR1 agonist -30%, TDP43 rescue inconclusive and aSyn rescue 17%.
For Cn1c(=O)c(-c2cccc(Cl)c2)c(O)c2ccccc21 the results were LDHA inh 2, FUS yeast rescue inactive, Abeta rescue inactive, PTHR1 agonist inactive, TDP43 rescue 11µM* and aSyn rescue 7%.
`COc1cc(OC)c2cc(C(=O)N[C@@H](C)C(=O)Nc3ccc4c(c3)OCCO4)n(C)c2c1` gave LDHA inh 9.
CCC1=Nc2cc(C(=O)O)ccc2Sc2ccccc21 was read as LDHA inh -6, FUS yeast rescue inactive, Abeta rescue inactive, PTHR1 agonist -10%, TDP43 rescue 20µM* and aSyn rescue 11%.
Cc1cccc(C(=O)NNC(=O)c2cc3cc4ccccc4nc3s2)c1 was read as LDHA inh -7, FUS yeast rescue inactive, Abeta rescue inactive[9.22 µM], PTHR1 agonist -57%, TDP43 rescue -4% and aSyn rescue -1%.
COc1nc(NC23CC4CC(CC(C4)C2)C3)nc(OC)n1 was read as LDHA inh -1, FUS yeast rescue inactive, Abeta rescue inactive, PTHR1 agonist inactive, TDP43 rescue 14µM* and aSyn rescue 13%.
`CCOCCCNc1oc(-c2ccc(S(=O)(=O)N3CCCCC3)cc2)nc1C#N` gave LDHA inh 0.
